From PubChem BioAssay (Tox21)
Results filed as inconclusive are left out. The source made the active and inactive calls. Unless noted, the call rests on the fitted dose curve; in most records, active means well fitted curve in the direction sought with a large enough effect in the repeat runs; inconclusive means weak or mixed curves; inactive means no such curve, though single readings can be large; an effect the other way counts as inactive or inconclusive.

Legend:
[1] = target: Peroxisome proliferator-activated receptor delta (Homo sapiens) (UniProt Q03181); experiment: qHTS assay to identify small molecule agonists of the peroxisome proliferator-activated receptor delta (PPARd) signaling pathway (AID 743212; calls by dose curve)
Peroxisome proliferator-activated receptor delta (Homo sapiens), sequence (Q03181 whole entry, looked up): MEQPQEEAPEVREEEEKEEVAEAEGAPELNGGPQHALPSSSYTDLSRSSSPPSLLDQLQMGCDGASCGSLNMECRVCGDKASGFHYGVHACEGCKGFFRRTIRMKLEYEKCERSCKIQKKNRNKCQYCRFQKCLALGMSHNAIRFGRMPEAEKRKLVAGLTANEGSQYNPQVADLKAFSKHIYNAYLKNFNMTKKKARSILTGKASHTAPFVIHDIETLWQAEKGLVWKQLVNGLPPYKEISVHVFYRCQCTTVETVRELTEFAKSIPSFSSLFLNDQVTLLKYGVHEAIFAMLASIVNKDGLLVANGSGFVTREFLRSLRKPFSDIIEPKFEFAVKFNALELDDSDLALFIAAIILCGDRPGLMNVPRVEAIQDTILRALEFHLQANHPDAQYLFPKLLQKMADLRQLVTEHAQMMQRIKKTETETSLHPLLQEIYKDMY
Procedure, shortened: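 Tox21 library screened in GeneBLAzer PPARd UAS-bla HEK293H cells. After compound treatment at 37 C, a FRET-based beta-lactamase substrate was applied for 2 h and fluorescence recorded.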

[2] = qHTS assay to identify small molecule antagonists of the peroxisome proliferator-activated receptor delta (PPARd) signaling pathway - cell viability counter screen (AID 743213); further: nearly all actives have a fitted effect of over 50% in size
Procedure, shortened: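 Agonist-stimulated (L165041, 300 nM final) HEK293H PPARd UAS-bla cells are exposed to compounds for 17 h at 37 C, and ATP-based luminescence (CellTiter-Glo) from the same wells reports cytotoxicity.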

[3] = target: Peroxisome proliferator-activated receptor delta (Homo sapiens) (UniProt Q03181); experiment: qHTS assay to identify small molecule antagonists of the peroxisome proliferator-activated receptor delta (PPARd) signaling pathway (AID 743215; active means well fitted inhibition curve with a large enough effect in the signal ratio in the repeat runs, not every such curve was filed as active; the % refers to the signal ratio; further: series mostly up to about 62 µM)
Procedure, shortened: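 Plated HEK293H PPARd-bla cells rested 5 h at 37 C and 5% CO2. Compound, then agonist L165041 at 300 nM final, was added; 17 h at 37 C followed. Substrate loading, 2 h room temperature, fluorescence measured.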

[4] = qHTS assay to identify small molecule agonists of the farnesoid-X-receptor (FXR) signaling pathway - cell viability counter screen (AID 743218); further: nearly all actives have a fitted effect of over 45% in size
Procedure, shortened: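 Viability of FXR-bla HEK 293T cells is measured by ATP-based CellTiter-Glo luminescence following 16 h compound treatment at 37 C and a prior 2 h room-temperature beta-lactamase substrate step.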

[5] = qHTS assay to identify small molecule antagonists of the farnesoid-X-receptor (FXR) signaling pathway - cell viability counter screen (AID 743221; active means well fitted cell-killing curve with a large enough effect in the repeat runs, not every such curve was filed as active; further: nearly all actives have a fitted effect of over 50% in size)
Procedure, shortened: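 Quantitative HTS of the Tox21 10K library run in parallel with the beta-lactamase reporter read. HEK 293T cells carrying a UAS-driven bla reporter got compound and 50 uM CDCA (final) for 16 h; ATP-based luminescence followed.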

[6] = qHTS assay to identify small molecule agonists of the vitamin D receptor (VDR) signaling pathway - cell viability counter screen (AID 743224); further: series mostly up to about 63 µM; nearly all actives have a fitted effect of over 50% in size
Procedure, shortened: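 Compounds were pin-transferred onto VDR-bla cells plated 4 h earlier; following 16 h incubation at 37C, cell viability was quantified by CellTiter-Glo luminescence after 30 min at room temperature.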

[7] = qHTS assay to identify small molecule antagonists of the vitamin D receptor (VDR) signaling pathway - cell viability counter screen (AID 743225); further: nearly all actives have a fitted effect of over 50% in size
Procedure, shortened: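 Cells (VDR-UAS-bla HEK 293T) are plated, rested 4 h at 37C, dosed with compound and 3 nM final 1-alpha,25-dihydroxy vitamin D3, and incubated 16 h. Viability is taken from CellTiter-Glo luminescence in the reporter wells.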

[8] = qHTS assay to identify small molecule agonists of the NFkB signaling pathway (AID 1159509; active means well fitted curve in the direction sought with a large enough effect in the signal ratio in the repeat runs, not every such curve was filed as active; the % refers to the signal ratio; further: series mostly up to about 61 µM)
Procedure, shortened: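 Agonist activity was read as beta-lactamase-driven FRET change (460 and 530 nm emission, 405 nm excitation) following 1.5 hr substrate loading at room temperature. Beforehand, ME-180 NFkB-bla reporter cells were treated with compounds for 5 hr at 37 C.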

[9] = qHTS assay to identify small molecule agonists of the NFkB signaling pathway - cell viability counter screen (AID 1159515; calls by dose curve; further: series mostly up to about 61 µM; nearly all actives have a fitted effect of over 55% in size)
Procedure, shortened: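 Parallel cytotoxicity counter screen in ME-180 cells carrying an NFkB-response-element beta-lactamase reporter, 2,000 cells/well. Compound exposure lasted 5 hr at 37 C, 5% CO2. Cell viability was quantified by CellTiter-Glo luminescence.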

[10] = qHTS assay to identify small molecule agonists of the endoplasmic reticulum stress response signaling pathway (AID 1159516; active means well fitted activation curve with a large enough effect in the signal ratio in the repeat runs, not every such curve was filed as active; the % refers to the signal ratio)
Procedure, shortened: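 Using a HeLa line with an ESRE-driven beta-lactamase gene, agonist activity was measured by FRET substrate fluorescence (460 and 530 nm emission) after cells were treated with compounds for 5 hr at 37 C and 5% CO2.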

[11] = qHTS assay to identify small molecule antagonists of the retinoid-related orphan receptor gamma (ROR-gamma) signaling pathway - cell viability counter screen (AID 1159520); further: nearly all actives have a fitted effect of over 50% in size
Procedure, shortened: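 Tet-on ROR gamma CHO cells were given compounds for 2 hr, then doxycycline hyclate at 1 uM final, and incubated 16 hr at 37 C. Viability was measured as ATP content by CellTiter-Glo luminescence.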

[12] = target: Nuclear receptor ROR-gamma (Homo sapiens) (UniProt P51449); experiment: qHTS assay to identify small molecule antagonists of the retinoid-related orphan receptor gamma (ROR-gamma) signaling pathway (AID 1159521)
Procedure, shortened: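 RORγ antagonism is scored from reduced reporter luminescence in Tet-on CHO cells. Induction used 1 uM final doxycycline hyclate for 16 h at 37 C, following a 2 h compound exposure.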

[13] = qHTS assay to identify small molecule agonists of the AP-1 signaling pathway - cell viability counter screen (AID 1159525; calls by dose curve; further: nearly all actives have a fitted effect of over 55% in size)
Procedure, shortened: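 Same-well cytotoxicity counter screen of the Tox21 10K library in ME-180 cells. The readout is ATP-dependent luminescence after 5 h compound treatment. Data are normalised to DMSO and tetra n-octyl ammonium bromide controls.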

[14] = qHTS assay to identify small molecule agonists of the AP-1 signaling pathway (AID 1159526; calls by dose curve)
[15] = qHTS assay to identify small molecule agonists of the peroxisome proliferator-activated receptor delta (PPARd) signaling pathway - cell viability counter screen (AID 743211); further: nearly all actives have a fitted effect of over 55% in size
Procedure, shortened: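 Viability of GeneBLAzer PPARd UAS-bla HEK293H cells was assessed after 17 h compound incubation at 37C, using CellTiter-Glo reagent added after the reporter read and luminescence recorded 30 min later.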

[16] = target: Vitamin D3 receptor (Homo sapiens) (UniProt P11473); experiment: qHTS assay to identify small molecule agonists of the vitamin D receptor (VDR) signaling pathway (AID 743222; calls by dose curve)
Vitamin D3 receptor (Homo sapiens), sequence (P11473 whole entry, looked up): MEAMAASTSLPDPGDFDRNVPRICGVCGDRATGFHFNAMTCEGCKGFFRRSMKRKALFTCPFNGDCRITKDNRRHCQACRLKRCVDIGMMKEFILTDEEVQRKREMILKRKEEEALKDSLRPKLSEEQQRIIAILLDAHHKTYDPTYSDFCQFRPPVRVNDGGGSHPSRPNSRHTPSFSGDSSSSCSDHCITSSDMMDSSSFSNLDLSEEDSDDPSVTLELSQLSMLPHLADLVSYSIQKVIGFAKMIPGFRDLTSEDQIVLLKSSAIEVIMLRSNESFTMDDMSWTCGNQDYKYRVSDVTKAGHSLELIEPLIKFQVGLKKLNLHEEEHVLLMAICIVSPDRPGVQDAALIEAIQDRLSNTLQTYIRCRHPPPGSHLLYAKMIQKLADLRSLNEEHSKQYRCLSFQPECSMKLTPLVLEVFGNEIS
Procedure, shortened: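 Fluorescence from cleaved LiveBLAzer B/G FRET substrate served as readout. VDR-bla cells had been treated 16 h at 37C with test compounds in DMSO, following a 4 h settling period, and substrate was loaded for 2 h at RT.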

[17] = target: Vitamin D3 receptor (Homo sapiens) (UniProt P11473); experiment: qHTS assay to identify small molecule antagonists of the vitamin D receptor (VDR) signaling pathway (AID 743223; active means well fitted inhibition curve with a large enough effect in the signal ratio in the repeat runs, not every such curve was filed as active; the % refers to the signal ratio)
Procedure, shortened: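 Fluorescence from LiveBLAzer B/G FRET substrate, read after 2 h at room temperature, reflects beta-lactamase reporter activity in VDR-bla cells treated 16 h at 37C with compounds and agonist 1alpha,25-dihydroxyvitamin D3 (3 nM final).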

[18] = qHTS assay to identify small molecule agonists of the endoplasmic reticulum stress response signaling pathway - cell viability counter screen (AID 1159517; calls by dose curve)
Procedure, shortened: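 In parallel with the ESRE reporter read, cytotoxicity was scored by CellTiter-Glo luminescence (30 min, room temperature) on HeLa ESRE-bla cells dosed for 5 hr.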

Measured: Potency

O=c1[nH]c(=O)n([C@H]2O[C@H](CO)[C@@H](O)[C@@H]2O)cc1/C=C\Br
not listed: [15] | [16] | [17] | [18]
inactive: all other assays above

CC(C)c1cccc(C(C)C)c1N
not listed: [4] | [18]
inactive: all other assays above

CCN(CC)S(=O)(=O)c1ccc(C(=O)O)cc1
not listed: [5] | [11] | [16] | [17] | [18]
inactive: all other assays above

COc1nc(C)nc(N)n1
not listed: [9]
inactive: all other assays above

Fc1ccccc1-c1ccccc1
not listed: [9]
inactive: all other assays above

O=Cc1ccccc1[N+](=O)[O-]
not listed: [1] | [18]
inactive: all other assays above

[O-][N+](=Nc1ccccc1)c1ccccc1
not listed: [3] | [11] | [16] | [17] | [18]
inactive: all other assays above
